Data: PubChem BioAssay AID1159580 (chemical genetic matrix, 2015)
The campaign covered roughly 5,500 compounds. About 2,000 (36%) were called active. Inconclusive results (about 18%) are left out. Rule as the data show it: active = normalized growth mostly below about 0.91 (no sharp cut-off); inconclusive = no clear call, values can overlap the other calls; inactive = mostly above about 0.92. The list shows a part of the results.

Experiment: chemical genetic growth profiling, strain panel (AID 1159580);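 also: tested at 20 µM; growth read once vehicle control cultures reached saturation at 30 °C; 1 = growth at the plate median or of vehicle wells; lower values mean less growth of the strain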
Settings: S. cerevisiae deletion strains, growth OD
[1] = locus YGR078C, strain PAC10, hits give low values
[2] = locus YHR030C, strain SLT2, hits give low values
[3] = locus YMR263W, strain SAP30, hits give low values
[4] = locus YNL153C, strain GIM3, hits give low values

Measured: normalized growth

CC(=O)c1ccc(S(=O)(=O)NC(=O)NC2CCCCC2)cc1
inactive: locus YAL040C, strain CLN3, hits give low values 1.06 | locus YER002W, strain NOP16, hits give low values 0.998 | [1] 0.99 | [2] 0.959 | locus YHR079C, strain IRE1, hits give low values 0.963 | locus YJL095W, strain BCK1, hits give low values 1.02 | locus YJR066W, strain TOR1, hits give low values 0.918 | locus YLR113W, strain HOG1, hits give low values 0.995 | [3] 0.987 | [4] 0.95 | locus YNL175C, strain NOP13, hits give low values 0.983 | locus YNL183C, strain NPR1, hits give low values 0.937 | locus YNL197C, strain WHI3, hits give low values 0.986 | locus YNL224C, strain SQS1, hits give low values 1.01 | locus YOR083W, strain WHI5 (second series), hits give low values 1 | locus YOR231W, strain MKK1, hits give low values 0.967 | locus YPL256C, strain CLN2, hits give low values 0.965

CCOC(=O)/C(C#N)=C/N=C(N/N=C\c1c(Cl)cccc1Cl)SC
inactive: locus YAL013W, strain DEP1, hits give low values 0.98 | locus YBR229C, strain ROT2, hits give low values 1.02 | locus YCL061C, strain MRC1, hits give low values 1.06 | locus YDL101C, strain DUN1, hits give low values 1.04 | locus YDR150W, strain NUM1, hits give low values 1.03 | [1] 0.996 | locus YHR087W, strain rtc3, hits give low values 1.01 | locus YJL187C, strain SWE1, hits give low values 0.998 | locus YJR043C, strain POL32, hits give low values 1.04 | locus YJR075W, strain HOC1, hits give low values 1.02 | locus YLR058C, strain SHM2 (second series), hits give low values 0.989 | locus YLR085C, strain ARP6, hits give low values 0.845 | locus YML094W, strain GIM5, hits give low values 0.901 | locus YMR219W, strain ESC1, hits give low values 1.01 | [3] 1.01 | locus YMR307W, strain GAS1, hits give low values 0.799 | [4] 1.03 | locus YNL322C, strain KRE1, hits give low values 0.968 | locus YPL055C, strain LGE1, hits give low values 0.956 | locus YPR135W, strain CTF4, hits give low values 0.795
active: locus YEL061C, strain CIN8, hits give low values 0.8 | [2] 0.687 | locus YKL190W, strain CNB1, hits give low values 0.926 | locus YLR039C, strain RIC1, hits give low values 0.771 | locus YLR262C, strain YPT6, hits give low values 0.796 | locus YNL298W, strain CLA4 (second series), hits give low values 0.795 | locus YNR030W, strain Alg12, hits give low values 0.863 | locus YPL241C, strain CIN2, hits give low values 0.764
